Screening results (PubChem)
MBNL1 CUG block: blocks human MBNL1 binding to CUG repeat RNA. Q9NR56. Potency, µM (highest dose often 57.5 µM), inactives show at the top dose activity change, negative = inhibition, actives largely listed as inhibitors. AID 2675. TR-FRET MBNL1-His/biotin-(CUG)12 binding, 665/545 ratio. 280,000 compounds, 0.036% hits; active means well fitted inhibition curve with a large enough effect in the signal ratio, with a control signal flat, not every such curve was filed as active; inconclusive means small, poorly fitted or top-dose-only effect, or effect the other way, or a change in a side signal; inactive means no such curve, though single readings can be large or run the other way; the % refers to the signal ratio; further: potency means the concentration at half of the fitted maximal effect; on the % scale 0 is the no-effect control and ±100 the full control effect
Target sequence (Q9NR56 whole entry, looked up): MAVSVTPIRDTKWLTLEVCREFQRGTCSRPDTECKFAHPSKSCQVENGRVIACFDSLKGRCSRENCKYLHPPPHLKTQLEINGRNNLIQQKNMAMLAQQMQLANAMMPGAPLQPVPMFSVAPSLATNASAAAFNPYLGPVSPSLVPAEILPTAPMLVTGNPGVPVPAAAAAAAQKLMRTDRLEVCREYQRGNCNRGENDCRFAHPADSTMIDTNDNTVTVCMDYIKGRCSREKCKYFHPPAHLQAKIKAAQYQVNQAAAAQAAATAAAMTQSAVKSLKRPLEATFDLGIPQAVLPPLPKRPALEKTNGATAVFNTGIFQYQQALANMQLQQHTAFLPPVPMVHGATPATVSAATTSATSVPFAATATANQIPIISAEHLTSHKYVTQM
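Compounds (final 92 nM to 58 uM) are added to His-tagged MBNL1 and biotin-(CUG)12, then terbium anti-His antibody and streptavidin-XL665 (5 nM final). After 60 min at room temperature, the 665/545 nm ratio is read.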
Mm-Cpn inhibitor: blocks the Methanococcus maripaludis chaperonin Mm-Cpn; purified Mm-Cpn ATPase, ADP Transcreener TR-FRET; Potency, µM (highest dose often 76.9 µM), inactives show at the highest dose activity, negative = inhibition, hits mostly inhibitors; 330,000 compounds, 0.031% hits; AID 504842; further: potency means the concentration at half of the fitted maximal effect; on the % scale 0 is the no-effect control and ±100 the full control effect; nearly all actives have a fitted effect of over 80% in size
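Quantitative HTS used 25 nM Mm-CPN and 10 uM ATP in magnesium/KCl Tris buffer, pH 7.4, with 1 mM DTT. Hydrolysis ran 30 min at 37°C; ADP was read by HTRF.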
CCT chaperon mod: cytosolic chaperonin activity modulation; AID 651819; activity change, % (test concentration not listed), hits read low; 360,000 compounds, 0.3% hits; purified chaperonin ATPase assay, HTRF ADP detection, 30 min; in the data active means activity change below about -30%; further: on the % scale 0 is the no-effect control and ±100 the full control effect
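ATPase activity: ADP formed was measured by HTRF Transcreener (665/615 nm ratio) after 30 min at 37 deg C with 10 uM ATP. Compounds screened at one 76 uM concentration against 40 or 20 nM TRiC in Tris pH 7.4/KCl/MgCl2/DTT buffer.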
uPA generation: cell surface uPA generation inhibition | AID 540303 | cell surface uPA generation assay, qHTS | 330,000 compounds, 0.31% hits | Potency, µM (series often up to 38.3 µM), for the others: at the top dose activity change, negative = inhibition, hits mostly inhibitors; active means well fitted inhibition curve with a large enough effect; inconclusive means small, poorly fitted or top-dose-only effect; inactive means no such curve, though single readings can be large or run the other way; tested in mouse RAW 264.7 cells; further: potency means the concentration at half of the fitted maximal effect; on the % scale 0 is the no-effect control and ±100 the full control effect; nearly all actives have a fitted effect of over 55% in size
pAkt inh: Akt phosphorylation inhibition. 360,000 compounds, 0.32% hits. Neuro2A IGF-stimulated pAkt S473 HTRF, 20 min; active compounds read low. activity change, % for hits at 50 µM; in the data active means activity change below about -80%; inconclusive means mostly about -51% to -80%; further: on the % scale 0 is the no-effect control and ±100 the full control effect
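Neuro2A cells in DMEM with 0.5% FBS, overnight at 37 deg C, given compound at single 50 µM final, then IGF (6 nM final) for 20 min at 37 deg C. Lysed; phospho-Akt Ser473 by HTRF after 24 h, 665/615 ratio.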
Epigenetic reg: regulators of epigenetic silencing causing reporter derepression in mouse cells; 280,000 compounds, 0.2% hits; murine LDR cells, GFP reporter derepression, 30 h; AID 1865; Potency, µM (doses to about 53.9 µM), for inactives: at the top dose GFP activation, usual class: activators; further: potency means the concentration at half of the fitted maximal effect; % of control where 0% means no effect; nearly all actives have a fitted effect of over 60% in size
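In this reporter-derepression format, murine cells bearing a silenced integrated CMV-GFP locus incubate with test compound (30 h, 37 C), then are washed and imaged; fluorescent objects of 20–120 um count as induced cells.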
* = called active by the depositor; i = inactive; ? = inconclusive; / = no result given. An excerpt weighted towards active compounds, which were near 0.97% of everything screened. Unless noted, the call rests on the fitted dose curve; in most records, active means well fitted curve in the direction sought with a large enough effect; inconclusive means small, poorly fitted or top-dose-only effect, or another doubt; inactive means no such curve, though single readings can be large; an effect the other way counts as inactive or inconclusive.

SMILES | MBNL1 CUG block | Mm-Cpn inhibitor | CCT chaperon mod | uPA generation | pAkt inh | Epigenetic reg
C(=N\Nc1nc(N2CCOCC2)nc(N2CCOCC2)n1)/c1cccnc1 | 19% | 3% | 5 | / | -82%* | -3%
O=C(CSc1nnc(-c2ccc(C(F)(F)F)cn2)s1)c1ccc(Cl)cc1 | / | 0% | 0 | 6% | i | 1%
CCN(CC)c1ccc(NC2CC(=O)N(CCc3ccc(OC)cc3)C2=O)cc1 (stereo not given) | 16% | -1% | 0 | 1% | i | 3.5µM*
COc1ccc(CC(N)c2csc(Nc3cc(Oc4ccccc4)ncn3)n2)cc1 (stereo not given) | / | / | -36* | / | i | /
CCOC(=O)c1scc(-c2ccc(C)cc2)c1S(=O)(=O)Nc1cc(Cl)ccc1OC | / | / | / | / | / | 1%
COC(=O)/C=C1/N/C(=N\c2nc(C)cc(C)n2)N(c2ccccc2)C1=O | / | 1% | 1 | 3% | i | 0%
Cc1ccc(S(=O)(=O)N2CCOCC2)cc1C(=O)Nc1ccc(S(=O)(=O)Nc2nccs2)cc1 | -1% | 2% | -2 | 8% | i | 1%
CSc1nsc(SC)c1C(=O)Nc1ccc(C(C)(C)C)cc1 | -11% | 1% | 2 | -2% | i | 9%
COc1ccc(NC(=O)C2CCN(c3cc(C)nc(-c4ccccc4)n3)CC2)cc1 | 10% | 0% | -64* | -2% | i | -2%
Cc1ccccc1C(=O)NNC(=O)c1cc(S(=O)(=O)N2CCOCC2)ccc1C | / | -1% | 0 | ? | i | /
CS(=O)(=O)Nc1cccc(-c2nc(NCCN3CCOCC3)c3ccccc3n2)c1 | / | / | / | / | / | 0%
CN1C(C(=O)NC(C)(C)C)=CC(c2ccc3c(c2)OCO3)=NS1(=O)=O | / | / | / | / | / | 1%
COc1ccccc1NC(=O)c1nc(S(=O)(=O)Cc2ccccc2)ncc1Cl | 4% | 0% | -1 | -5% | i | /
COc1ccc(S(=O)(=O)c2cnc(SCC(=O)Nc3cc(F)ccc3C)[nH]c2=O)cc1Cl | / | / | / | / | / | -1%
CCOC(=O)Cn1c(=O)c2c(nc(N3CCOCC3)n2Cc2ccccc2)n(C)c1=O | / | / | / | / | / | -2%
CCN(CC)CCn1c2ccccc2c2nc3ccccc3nc21 | ? | -23% | 0 | 10µM* | i | /
COc1ccc2c(c1OC)C(=O)N(c1cccc(NC(C)=O)c1)C2 | -1% | 1% | -2 | -6% | i | /
O=C(O)/C=C(\Oc1ccccc1)C1(O)CCCCC1 | / | -3% | 0 | 12% | i | 2%
CCCCN(C)c1c(C)nc2ccc(C(=O)N(C)Cc3ccco3)cn12 | / | / | -1 | / | i | /
Oc1ccc(-c2nc3ccccc3s2)cc1 | 21% | -14% | 2 | 6.3µM* | i | 1%
CCN(C(=O)CN1C(=O)NC2(CCc3ccccc32)C1=O)C1CCS(=O)(=O)C1 (stereo not given) | / | -5% | -34* | -2% | i | /
CC(C)(C)C(=O)C1=C(O)C(=O)N(Cc2ccccc2)C1c1ccccc1Cl (stereo not given) | 51% | -9% | -2 | 10µM* | i | /
Cc1cccn2c(=O)c(/C=C(\C#N)c3nc4ccccc4s3)c(Oc3ccc(Br)cc3)nc12 | / | / | / | / | / | 0%
COc1cc(OC)c(OC)cc1/C=C1/Cc2ccccc2C1=O | 10% | 0% | 2 | -5% | i | /
CCn1c(Oc2cccc(Br)c2)nc2c1c(=O)n(C)c(=O)n2C | -3% | 1% | -44* | 27% | i | /
Cc1[nH]ccc(=O)c1OCC(=O)O | 2% | 1% | 0 | 8% | i | -1%
CC1CCC(NC(=O)COc2ccc(C(=O)c3ccccc3)cc2)CC1 (stereo not given) | 50% | 3% | -45* | -16% | i | -5%
O=C(N/N=C/c1ccc([N+](=O)[O-])o1)c1ccncc1 | / | 1% | -1 | -6% | i | 0%
COc1ccc2[nH]c(C(=O)O)c(NS(=O)(=O)c3ccc(Cl)s3)c2c1 | 0% | 2% | -1 | 0% | -88%* | 0%
Nn1c(SCC(=O)Nc2ccc(F)cc2)nnc1-c1cccnc1 | -1% | 0% | -4 | / | i | 1%
